The source of these data is PubChem BioAssay (NCI).

The panel holds about 83,000 compounds, 20% with a hit somewhere; the sample as a whole holds those more often.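 The endpoint reported here, percent growth, reads 100 for growth as untreated, 0 for no net growth and -100 for all cells dead.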 Unmarked numbers belong to inactive results. Activity calls are given as the source filed them. How the source made its calls: active means growth percent below 10; inactive means the rest.

Some test systems named below: SR leukemia; RPMI-8226 leukemia; OVCAR-8 ovarian; OVCAR-5 ovarian; OVCAR-4 ovarian; OVCAR-3 ovarian; HS 578T breast; NCI/ADR-RES ovarian; SK-OV-3 ovarian; IGROV1 ovarian.
Holding throughout (test): NCI-60 one-dose screen, 48 h (100 = growth as untreated, 0 = no growth, -100 = all killed)
Holding throughout (details): 10 µM unless noted

Regarding `CCSc1ccc2c(c1)N(CCCN1CCN(C)CC1)c1ccccc1S2`, the growth is -15% (active) in the assay on SR leukemia; 32.1% in the assay with RPMI-8226 leukemia; 76.3% in the assay with OVCAR-8 ovarian; 70% with OVCAR-5 ovarian; 61.2% in the assay on OVCAR-4 ovarian; 58.2% in the assay with OVCAR-3 ovarian. Moreover, the figures for the growth in the assay on HS 578T breast and with NCI/ADR-RES ovarian were 61.4% and 60.8%, respectively.
Regarding `C[C@@H]1CN(Cc2ccc(/C=C/c3n[nH]c4ccc5nc(-c6cn[nH]c6C(F)(F)F)c6c(c5c34)CCCC6)cc2)C[C@H](C)O1`, the growth in the assay with SR leukemia is 7.98% (active); in the assay with RPMI-8226 leukemia, 34.3%; in the assay with OVCAR-8 ovarian it was 33.4%; in the assay with OVCAR-4 ovarian, 29.9%; in the assay with SK-OV-3 ovarian it was 22.5%; with IGROV1 ovarian, 1.46% (active). The growth in the assay with OVCAR-3 ovarian is 38.2%; with HS 578T breast, 3.34% (active); with NCI/ADR-RES ovarian, 28.7%.
With `NC(=S)N/N=C/c1ccc(OC(=O)COc2cc(Cl)c(Cl)cc2Cl)cn1`, the growth in the assay on SR leukemia was 1.38% (active); in the assay with RPMI-8226 leukemia, 76.4%; in the assay with OVCAR-8 ovarian, 26.1%; in the assay with OVCAR-5 ovarian, 115%; in the assay on SK-OV-3 ovarian, 99.5%; with IGROV1 ovarian it was 63.8%. In addition, the growth is 59.2% in the assay on OVCAR-3 ovarian, 114% with HS 578T breast and 26.9% with NCI/ADR-RES ovarian.
For the compound `Cn1c(=O)c2[nH]c(CCCc3nc4c([nH]3)c(=O)n(C)c(=O)n4C)nc2n(C)c1=O`, the growth in the assay on SR leukemia is 129%; in the assay on RPMI-8226 leukemia, 107%; with OVCAR-8 ovarian, 90.4%; in the assay on OVCAR-5 ovarian, 122%; in the assay on OVCAR-4 ovarian, 118%; in the assay on OVCAR-3 ovarian, 128%. In addition, the growth in the assay on HS 578T breast is 116%; in the assay on NCI/ADR-RES ovarian it was 109%.
Consider `COc1cc2oc(-c3cccc(C(=O)Nc4ccc(Cl)cc4)c3)cc(=O)c2c(OC)c1OC`, for which the growth in the assay on SR leukemia was 8.67% (active); in the assay with RPMI-8226 leukemia, -18.3% (active); with OVCAR-8 ovarian, 23.5%; with OVCAR-5 ovarian, 57.5%; in the assay with OVCAR-4 ovarian, 60.5%; in the assay on IGROV1 ovarian, 25.5%. The figures for the growth in the assay with OVCAR-3 ovarian, in the assay with HS 578T breast and in the assay with NCI/ADR-RES ovarian were 43.1%, 33% and 26.2%, respectively.
As to `COc1ccc(C(=O)/C=C/c2ccc(OCc3ccccc3)c(OC)c2)cc1OC`, the growth in the assay with SR leukemia is 11.2%; in the assay with RPMI-8226 leukemia, -3.1% (active); with OVCAR-8 ovarian, 17.4%; in the assay with OVCAR-5 ovarian, 107%; with SK-OV-3 ovarian, 91%; with IGROV1 ovarian, 84.3%. The growth in the assay on OVCAR-3 ovarian is 10.3%; with HS 578T breast it was 94.7%; in the assay with NCI/ADR-RES ovarian, 36.4%.
Turning to `c1ccc(CCSc2ncnc3nc[nH]c23)cc1`, the growth with SR leukemia was 52.8%; with RPMI-8226 leukemia it was 82.1%; in the assay on OVCAR-8 ovarian, 66.9%; with OVCAR-5 ovarian it was 114%; in the assay on OVCAR-4 ovarian it was 84.8%; in the assay with OVCAR-3 ovarian, 116%. The growth in the assay on HS 578T breast is 100%; in the assay with NCI/ADR-RES ovarian, 99.2%.
With `COc1ccc(/C=C/c2n[nH]c3ccc(N4CCOC4=O)cc23)cc1`, the growth in the assay on SR leukemia is 2.85% (active); in the assay with RPMI-8226 leukemia, -14.9% (active); in the assay with OVCAR-8 ovarian it was 19.3%; in the assay on OVCAR-4 ovarian, 40%; in the assay with SK-OV-3 ovarian it was 25.2%; in the assay on IGROV1 ovarian, 8.62% (active). Further, the growth is 4.56% (active) in the assay with OVCAR-3 ovarian, 2.93% (active) in the assay on HS 578T breast and 15.6% in the assay on NCI/ADR-RES ovarian.
With `CCCCCN1C=C/C(=C\C(=O)N(C)c2ccc(Br)cc2)c2ccccc21`, the growth is 90.5% in the assay with SR leukemia; 89.1% in the assay with RPMI-8226 leukemia; 89.4% in the assay on OVCAR-8 ovarian; 104% in the assay on OVCAR-5 ovarian; 84.4% in the assay on OVCAR-4 ovarian; 96.3% in the assay with IGROV1 ovarian. For the same compound, the growth in the assay on OVCAR-3 ovarian was 98.8%; with HS 578T breast, 98.6%; in the assay with NCI/ADR-RES ovarian it was 100%.
Regarding `Nc1c(Cl)cc([N+](=O)[O-])cc1Br`, the growth is 99.5% in the assay on SR leukemia; 86.8% in the assay on RPMI-8226 leukemia; 93.9% in the assay on OVCAR-8 ovarian; 102% in the assay on OVCAR-4 ovarian; 110% with SK-OV-3 ovarian; 114% in the assay with IGROV1 ovarian. Moreover, the growth with OVCAR-3 ovarian was 102%; in the assay on HS 578T breast, 105%; in the assay on NCI/ADR-RES ovarian it was 95%.
As for `c1ccc2c(-c3c4ccsc4cc4[nH]c5ccccc5c34)c[nH]c2c1`, the growth in the assay with SR leukemia was 25.7%; with RPMI-8226 leukemia, 14.8%; in the assay with OVCAR-8 ovarian, 56.9%; with OVCAR-4 ovarian, 40.8%; with SK-OV-3 ovarian, 49.5%; in the assay with IGROV1 ovarian it was 38.1%. In addition, the values for the growth in the assay on OVCAR-3 ovarian, in the assay with HS 578T breast and with NCI/ADR-RES ovarian were 13.8%, 33.4% and 20.4%, respectively.
Consider `O=C1C(=O)c2c(nc3ncccn23)-c2ccccc21`, for which the growth in the assay on SR leukemia is -14.8% (active); in the assay with RPMI-8226 leukemia it was -25.3% (active); in the assay on OVCAR-8 ovarian, -60.7% (active); with OVCAR-4 ovarian, -96.2% (active); in the assay on SK-OV-3 ovarian, -97.9% (active); in the assay with IGROV1 ovarian it was -58.5% (active). The growth was -50.2% (active) in the assay with OVCAR-3 ovarian, -18.7% (active) with HS 578T breast and -32.8% (active) in the assay on NCI/ADR-RES ovarian.
For the compound `CC(C)C1C2=C(NCCN1C(=O)Cc1ccccc1)C(C)(C)N(Cc1ccccc1)C2=O` (configuration not stated), the growth in the assay on SR leukemia was 106%; in the assay on RPMI-8226 leukemia it was 102%; with OVCAR-8 ovarian it was 100%; in the assay on OVCAR-4 ovarian, 104%; in the assay with SK-OV-3 ovarian, 93.5%; in the assay on IGROV1 ovarian, 98.8%. In addition, the figures for the growth in the assay on OVCAR-3 ovarian, with HS 578T breast and in the assay on NCI/ADR-RES ovarian were 102%, 103% and 99%, respectively.
Regarding `COC(=O)C(c1ccccc1)C(CC(=O)c1ccccc1)c1ccccc1` (configuration not stated), the growth is 87.5% in the assay with SR leukemia; 71.1% in the assay with RPMI-8226 leukemia; 102% in the assay on OVCAR-8 ovarian; 93.3% in the assay on OVCAR-5 ovarian; 31.8% in the assay with SK-OV-3 ovarian; 83.3% in the assay with IGROV1 ovarian. Further, the growth in the assay with OVCAR-3 ovarian was 81.3%; in the assay with HS 578T breast, 102%; with NCI/ADR-RES ovarian it was 83.5%.
With `CC[C@H](CC[C@@H](C)[C@H]1CC[C@H]2[C@@H]3CC=C4C[C@@H](OCCc5nn[nH]n5)CC[C@]4(C)[C@H]3CC[C@]12C)C(C)C`, the growth is 105% with SR leukemia; 113% with RPMI-8226 leukemia; 108% with OVCAR-8 ovarian; 104% with OVCAR-4 ovarian; 96.8% with SK-OV-3 ovarian; 100% in the assay on IGROV1 ovarian. Besides, the growth with OVCAR-3 ovarian is 103%; in the assay with HS 578T breast, 113%; in the assay with NCI/ADR-RES ovarian it was 98.3%.
